Source: PubChem BioAssay AID652189 (Johns Hopkins Ion Channel Center, 2013)
About 900 (39%) of roughly 2,300 compounds were called active.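 The calls were made as follows: active = mean duplicate percent inhibition, scaled so buffer wells are 0 and the reference blocker 100, over three buffer SD above buffer mean; inactive = the rest.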 Only a sample is shown.

The compounds below were run against Anoctamin-1 (Mus musculus) (UniProt Q8BHY3) (assay: TMEM16A chloride channel inhibitors, confirmation, cell-based, re-confirmation (AID 652189)). Conditions: HEK293 TMEM16A/YFP-H148Q, iodide quench fluorescence, at 10 µM, ionomycin added to raise cell calcium; hits give high values.
Chain of Anoctamin-1 (Mus musculus) (Q8BHY3 whole entry, looked up): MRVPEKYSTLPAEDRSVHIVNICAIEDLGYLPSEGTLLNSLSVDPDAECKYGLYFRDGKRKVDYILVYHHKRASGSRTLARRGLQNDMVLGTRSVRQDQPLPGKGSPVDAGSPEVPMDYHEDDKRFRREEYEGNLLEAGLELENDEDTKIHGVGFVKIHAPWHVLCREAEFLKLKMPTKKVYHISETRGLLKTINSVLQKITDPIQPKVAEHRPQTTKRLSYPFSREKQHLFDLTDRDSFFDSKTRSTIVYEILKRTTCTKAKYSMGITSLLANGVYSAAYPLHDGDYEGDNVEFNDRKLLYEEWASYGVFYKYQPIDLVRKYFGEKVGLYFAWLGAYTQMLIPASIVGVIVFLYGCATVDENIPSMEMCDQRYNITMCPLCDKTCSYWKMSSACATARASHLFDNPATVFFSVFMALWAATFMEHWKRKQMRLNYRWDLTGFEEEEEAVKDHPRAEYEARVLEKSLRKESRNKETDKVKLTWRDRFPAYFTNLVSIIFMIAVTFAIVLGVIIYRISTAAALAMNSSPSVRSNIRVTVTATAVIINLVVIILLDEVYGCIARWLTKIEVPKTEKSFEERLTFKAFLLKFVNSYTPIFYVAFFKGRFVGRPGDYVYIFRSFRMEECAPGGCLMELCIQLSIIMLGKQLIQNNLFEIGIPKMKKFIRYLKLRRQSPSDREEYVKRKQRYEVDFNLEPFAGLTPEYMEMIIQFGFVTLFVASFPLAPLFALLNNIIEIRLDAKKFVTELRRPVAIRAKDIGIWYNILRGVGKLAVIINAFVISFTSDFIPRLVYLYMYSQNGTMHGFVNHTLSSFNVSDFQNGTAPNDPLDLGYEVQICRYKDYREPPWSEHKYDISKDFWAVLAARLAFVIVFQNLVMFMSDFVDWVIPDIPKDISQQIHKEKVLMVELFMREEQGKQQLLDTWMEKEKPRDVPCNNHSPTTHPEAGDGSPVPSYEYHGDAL
For `O=C(NCCc1ccc2c(c1)OCCO2)c1cc2ccccc2o1`, the inhibition was 21% (active). With `CCCC(=O)Nc1ccccc1N1CCN(C(=O)c2ccccc2)CC1` the inhibition was “inactive”. For `Cc1ccc(C)c(N2CCN(S(=O)(=O)c3ccc4c(c3)oc(=O)n4C)CC2)c1`, the inhibition was “inactive”. With `Cc1ccc(C(=O)O)cc1-c1ccc(/C=C2\SC(=O)N(CC(=O)Nc3ccc4c(c3)OCO4)C2=O)o1` the inhibition was “inactive”. In the case of `CC(NC(=O)c1ccco1)C(=O)Nc1nc(-c2ccccn2)cs1` (configuration not stated), the inhibition is reported as “inactive”. In the case of `Cc1cc(C=O)c(C)n1-c1ccc(NC2CCCCC2)c([N+](=O)[O-])c1`, the inhibition is reported as 23.5% (active). With `N#Cc1nc(COc2ccc(-c3ccccc3)cc2)oc1NCc1cccnc1` the inhibition was “inactive”. With `O=C(COc1ccccc1)NCc1ccc2c(c1)OCO2` the inhibition was “inactive”. With `O=C(O)c1ccc(NC(=O)C2CCCCC2)cc1` the inhibition was “inactive”. `COC(=O)c1ccc(COC(=O)c2c(C)nn(Cc3ccccc3Cl)c2Cl)o1` was tested, and the inhibition was 16% (active). In the case of `COC(=O)c1ccc(NC(=O)c2ccccc2NS(=O)(=O)c2ccccc2)cc1`, the inhibition is reported as 29.5% (active). `CCOC(=O)C1CCN(c2ncnc3c2oc2ccc(Br)cc23)CC1` was tested, and the inhibition was 28% (active). With `CCCOc1ccc(Cc2c(Cl)nc(SC)nc2NC)cc1` the inhibition was 44.5% (active). For `Cc1nc(SCC(=O)N2CCc3ccccc3C2)c2c(C)c(C)sc2n1`, the inhibition was “inactive”. With `O=c1cc(C(F)(F)F)[nH]c(=O)n1C1CCCCC1` the inhibition was “inactive”. For `S=C(NCc1cccs1)Nc1ccc(Cl)cc1`, the inhibition was “inactive”. For `Cn1c(=O)n(C)c2cc(S(=O)(=O)N3CCCc4ccccc43)ccc21`, the inhibition was “inactive”. For `CCOC(=O)C(Sc1ncc(C#N)c(N)n1)C(C)C` (configuration not stated), the inhibition was “inactive”. For `C=CCSc1nsc(NC(=O)Nc2cccc(C(C)=O)c2)n1`, the inhibition was 53% (active). `Cc1cccc(N=Nc2c(O)[nH]c3ccc(F)cc23)c1` was tested, and the inhibition was “inactive”. For `O=C(NC(=S)Nc1ccccc1C(=O)O)c1ccc(-c2ccc(Br)cc2)o1`, the inhibition was “inactive”. For `Cc1ccc(-n2ncc3c(N4CCN(c5ccc(F)cc5)CC4)ncnc32)c(C)c1`, the inhibition was 28.5% (active). With `Cc1noc(C)c1COC(=O)c1cc2ccccc2cc1O` the inhibition was “inactive”. For `Cc1nc(C)c(-c2csc(NCCc3ccccc3)n2)s1`, the inhibition was 36% (active). `Cc1ccccc1-n1nnnc1SCCCC(=O)c1ccc(F)cc1` was tested, and the inhibition was “inactive”. In the case of `Cc1[nH]n(-c2cccc(Cl)c2)c(=O)c1-c1ccc(Cl)cc1`, the inhibition is reported as 24% (active). For `Cc1ccc(NC(=O)C(C)c2cccc(C(=O)c3ccccc3)c2)cc1` (configuration not stated), the inhibition was 30.5% (active). With `CSc1nnc2c(n1)OC(c1ccsc1)N(C(C)=O)c1ccccc1-2` (configuration not stated) the inhibition was “inactive”. `CN(c1cccc(NC(=O)c2ccc(CN3CCc4ccccc4C3)cc2)c1)S(C)(=O)=O` was tested, and the inhibition was 20.5% (active). `CN(C)c1cc[n+](Cc2ccccc2)cc1` was tested, and the inhibition was “inactive”. In the case of `Cc1nc2c(C(=O)NCc3ccc4c(c3)OCO4)c[nH]n2c(=O)c1Cc1ccccc1F`, the inhibition is reported as 18% (active). In the case of `CCc1cc2c(N3CCN(c4nnc(CC)s4)CC3)ncnc2s1`, the inhibition is reported as 40% (active). With `CN1c2ccc(C=O)c3c(C=O)ccc(c23)N(C)C1(C)C` the inhibition was “inactive”. With `S=C(NCc1ccc(Cl)cc1)NC12CC3CC(CC(C3)C1)C2` the inhibition was 46% (active). With `Cc1cc(C)cc(NS(=O)(=O)c2ccc(Oc3ncc(C(F)(F)F)cc3Cl)cc2)c1` the inhibition was “inactive”. `CC1=NN(c2cccc(Cl)c2)C(=O)C12CC(C)=C(C)CS2` (configuration not stated) was tested, and the inhibition was “inactive”. With `Cn1c(CN2CCOCC2)nc2cc(NC(=O)c3ccc(Cl)cc3)ccc21` the inhibition was 20% (active). With `O=C1NC(=O)C2C1C(c1ccc([N+](=O)[O-])cc1)=NN2Cc1ccccc1` (configuration not stated) the inhibition was “inactive”. With `O=C1c2ccccc2C(Nc2ccc3c(c2)OCCO3)N1Cc1ccco1` (configuration not stated) the inhibition was “inactive”. In the case of `CC1CCN(C(=O)c2ccc(CSc3ccc(Cl)cc3)cc2)CC1`, the inhibition is reported as 50.5% (active). `c1ccc(-c2nnc(SCc3nc4ccccc4[nH]3)o2)cc1` was tested, and the inhibition was “inactive”. With `O=C(N/N=C/c1cc(Cl)cc([N+](=O)[O-])c1O)C(O)(c1ccccc1)c1ccccc1` the inhibition was “inactive”. With `N#Cc1nc(N)nc(N(c2ccccc2)c2ccccc2)n1` the inhibition was “inactive”. `COc1cc(CC(=O)Nc2nc(-c3ccc(F)c(F)c3)cs2)cc(OC)c1OC` was tested, and the inhibition was 25.5% (active). With `CC(=O)c1cc(CN2CCC(C(=O)Nc3cccc(-c4cscn4)c3)CC2)cs1` the inhibition was 21.5% (active). `Fc1ccc2[nH]c3c(N4CCSCC4)ncnc3c2c1` was tested, and the inhibition was 41.5% (active). `O=C(CNCCC1=CCCCC1)Nc1ccccc1N1CCCCCC1` was tested, and the inhibition was 19.5% (active). `Cc1ccc(N)cc1-n1c(C)ccc1C` was tested, and the inhibition was “inactive”. With `CCN(CC)S(=O)(=O)c1ccc(N(C)Cc2ccc(C(F)(F)F)cc2)nc1` the inhibition was 22% (active). For `Cc1ccc(-c2csc(-c3c[nH]c4ccccc34)n2)cc1`, the inhibition was “inactive”. In the case of `COc1cccc(CNS(=O)(=O)c2ccc3c(c2)CC(C)N3C(=O)C2CCC2)c1` (configuration not stated), the inhibition is reported as 19.5% (active). For `COc1ccc2[nH]cc(/C=C(/C#N)S(=O)(=O)c3ccccc3)c2c1`, the inhibition was 28% (active). In the case of `O=C(COC(=O)CCc1c[nH]c(=O)[nH]1)Nc1ccccc1Cl`, the inhibition is reported as “inactive”. In the case of `CCCc1cc(=S)n2c([nH]c3ccccc32)c1C#N`, the inhibition is reported as 35.5% (active). With `CCOC(=O)C1=C(CN2CCc3ccccc32)NC(=O)NC1c1cccc([N+](=O)[O-])c1` (configuration not stated) the inhibition was “inactive”. `COc1ccc(-n2c(C)cc(C(=O)CSc3nnc(-c4cccs4)o3)c2C)cc1` was tested, and the inhibition was “inactive”. For `Cn1c(CCN2CCCCCC2)nc2cc(NC(=O)Nc3ccccc3)ccc21`, the inhibition was “inactive”. In the case of `COc1ccc(CN(C)C(=O)CC(c2ccccc2)c2ccccc2)cc1`, the inhibition is reported as “inactive”. With `COc1ccc(NC(=O)C2=CC(c3ccc(OC)c(OC)c3)=NS(=O)(=O)N2C)cc1` the inhibition was 27% (active). In the case of `Cc1ccc(N2C(=O)S/C(=C/c3cn(C)c4ccccc34)C2=O)cc1`, the inhibition is reported as “inactive”. `Cc1ccc2c(c1)N(CC(=O)N1CCCc3ccccc31)C(=O)C(C)O2` (configuration not stated) was tested, and the inhibition was “inactive”. For `O=C(Nc1ccccc1)c1ccccc1NC(=O)C(F)(F)F`, the inhibition was 26.5% (active). In the case of `O=C(CN1CCN(C(=S)NC2CCCC2)CC1)Nc1ccc(Oc2ccccc2)cc1`, the inhibition is reported as “inactive”. In the case of `S=C(NCC1CCCO1)N1CCN(c2ccc(Cl)c(Cl)c2)CC1` (configuration not stated), the inhibition is reported as 21% (active). `O=C(Nc1nc(-c2ccc3c(c2)OCO3)cs1)c1ccncc1` was tested, and the inhibition was “inactive”. For `C=CCn1c(SCC(=O)Nc2nc3ccccc3s2)nnc1-c1ccccc1O`, the inhibition was 30.5% (active). In the case of `Cc1ccc2c(c1)N(S(=O)(=O)c1cc(-c3cc(C)no3)ccc1C)CCO2`, the inhibition is reported as 42.5% (active). For `Cc1ccc(-n2[nH]c(C)c(/C=N/N3C(=O)c4cccc5cccc(c45)C3=O)c2=O)cc1`, the inhibition was “inactive”. `Cc1nc(CNS(=O)(=O)c2ccc(Oc3ccccc3)cc2)cs1` was tested, and the inhibition was “inactive”. In the case of `CCCCNC(=O)CSc1nc2n[nH]c(C)c2c(=N)n1-c1cccc(Cl)c1C`, the inhibition is reported as “inactive”. With `Cc1cccc(-n2c(SCC(N)=O)nc3c(c2=O)C2(CCCCC2)Cc2ccccc2-3)c1` the inhibition was 22% (active). With `CC(C)(C)C(=O)/C(C#N)=C/c1ccc(O)cc1` the inhibition was 23% (active). `Cc1ccc(C)c(N2CCN(C(=O)CCCCn3c(=O)[nH]c4ccccc4c3=O)CC2)c1` was tested, and the inhibition was “inactive”. With `COc1ccc(-c2nc(CCNC(=O)c3ccc(Br)o3)cs2)cc1` the inhibition was “inactive”. `CCOC(=O)N1CCN(C(=O)c2ccc3c(c2)N(Cc2ccc(C)cc2)CCS3)CC1` was tested, and the inhibition was “inactive”. For `O=S1(=O)CCN(Cc2ccccc2Cl)CC1`, the inhibition was “inactive”. With `CCCCn1ccnc1C(=O)c1cccc(S(=O)(=O)N2c3ccccc3CC2C)c1` (configuration not stated) the inhibition was “inactive”. In the case of `COc1ccc(CCC(=O)c2ccc(OC)cc2)cc1`, the inhibition is reported as “inactive”. With `CCCCCc1ccc(-c2ccc(C(=O)O)cc2)nc1` the inhibition was “inactive”. In the case of `CCC(=O)Nc1ccc2nc(C)n(Cc3ccccc3Cl)c(=O)c2c1`, the inhibition is reported as “inactive”. In the case of `COc1ccc(S(=O)(=O)NCCCCOc2ccc(Cl)cc2)cc1`, the inhibition is reported as 23.5% (active). With `C=C(C)Cn1c(C)cc(C)c(S(=O)(=O)c2ccccc2C)c1=O` the inhibition was “inactive”. For `N#CC1=C(SCc2ccccc2)NC(=O)C(C#N)C12CCCC2` (configuration not stated), the inhibition was 17.5% (active). In the case of `Cc1nc2ccccc2cc1OCc1ccc(F)cc1`, the inhibition is reported as 22.5% (active). In the case of `Cc1ccc(-c2noc(CSc3nnnn3-c3ccccc3)n2)cc1`, the inhibition is reported as “inactive”. In the case of `COc1ccc(Cl)cc1NC(=O)CCS(=O)(=O)c1cc2c(cc1C)NC(=O)CO2`, the inhibition is reported as “inactive”. For `COc1ccc(C(=O)NC2CCCc3c2cnn3-c2cccc(C)c2C)c(OC)n1` (configuration not stated), the inhibition was 65.5% (active). With `Cc1ccc(F)cc1NC(=O)Cc1nn(C)c(=O)c2ccccc12` the inhibition was 34.5% (active). For `COc1ccc(OCC(=O)NCCc2ccc(S(N)(=O)=O)cc2)cc1`, the inhibition was “inactive”. In the case of `O=C(Nc1cccc(S(=O)(=O)Nc2ccc(Cl)cc2)c1)c1ccc2c(c1)OCCO2`, the inhibition is reported as 19% (active). With `CCOC(=O)c1cccc(NC(=O)CCn2nnc3ccccc32)c1` the inhibition was “inactive”. `CC(=O)c1c(C)[nH]c(C(=O)COC(=O)c2cccc(S(=O)(=O)N(C)c3ccccc3)c2)c1C` was tested, and the inhibition was 33.5% (active). In the case of `Cc1ccc(NC(=O)CN(C)CC(=O)Nc2cccc(F)c2)cc1[N+](=O)[O-]`, the inhibition is reported as 24.5% (active). `CCOC(=O)N1CC=C2C(C#N)=C(N)C(C#N)(C#N)[C@H](c3cccs3)[C@H]2C1` was tested, and the inhibition was “inactive”. With `CC(C)CNC(=S)NNC(=O)c1nn(C)cc1Cl` the inhibition was “inactive”. In the case of `CN(Cc1cccnc1)C(=O)c1cc(COc2ccc3ncccc3c2)on1`, the inhibition is reported as “inactive”. `CCn1nccc1C(=O)Nc1ccc(S(=O)(=O)NC23CC4CC(CC(C4)C2)C3)cc1` was tested, and the inhibition was “inactive”. In the case of `CSc1nsc(NC(=O)Nc2ccccc2)n1`, the inhibition is reported as 45% (active). In the case of `COc1ccc(CNc2nnnn2C)cc1`, the inhibition is reported as “inactive”. With `O=C(CSCc1ccc(Cl)cc1)N1CCN(Cc2ccc3c(c2)OCO3)CC1` the inhibition was 20% (active). For `CSc1cccc(NC(=S)N(C(C)C)C(C)c2ccccn2)c1` (configuration not stated), the inhibition was “inactive”. In the case of `Fc1ccc(CSc2nnc(-c3cc4c(s3)-c3ccccc3CC4)o2)cc1`, the inhibition is reported as “inactive”.
